CHX counter: affects cycloheximide protein synthesis inhibition readout, counter-screen | cell reporter, cycloheximide protein synthesis inhibition counterscreen | max response, % | actives 12% (n = 300,000) | AID 2314; in the data active means max response mostly above about 13%, no sharp cut-off; inactive means mostly below about 14%; further: read at 38.3 µM for the half of the compounds with a filed dose; 0% is about no effect
Pf growth 96h: P. falciparum growth inhibition at 96 hours | P. falciparum luciferase reporter growth, 96 h | Potency, µM (titrated, usually from 28.7 µM), without a hit: at the top dose activity change, negative = inhibition, most hits filed as inhibitors | actives 6.9% (n = 320,000) | AID 504834; further: potency means the concentration at half of the fitted maximal effect; on the % scale 0 is the no-effect control and ±100 the full control effect
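Two parasite generations (96 h, 37 C, 5% CO2) of compound exposure in infected erythrocytes (0.05% parasitemia, 2% hematocrit). Luciferase-reporter P. falciparum; decreased luminescence indicates inhibited growth, aimed at apicoplast-acting delayed death.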
NS1 function inh: inhibitors of influenza NS1 protein function; Potency, µM (doses to about 46.1 µM), inactives show at the top dose activity, positive = more growth; actives 0.4% (n = 270,000); calls by dose curve; further: potency means the concentration at half of the fitted maximal effect; actives are rising curves; nearly all actives have a fitted effect of over 50% in size
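Recovery from NS1-induced slow growth read by OD600 in budding yeast switched to galactose assay medium (pH 6.0, -URA) at 1:100 dilution. Compound 23 nl per well; the matching strain lacking NS1 serves as control.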
Pf growth 48h: P. falciparum growth inhibition at 48 hours (one generation); P. falciparum luciferase growth in erythrocytes, 48 h; Potency, µM (titrated, usually from 28.7 µM), inactives show top-dose activity change, negative = inhibition, most hits filed as inhibitors; actives 5.9% (n = 310,000); further: potency means the concentration at half of the fitted maximal effect; on the % scale 0 is the no-effect control and ±100 the full control effect
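First compound was added to culture medium, then infected red cells at 0.1% parasitemia and 2% hematocrit (final). After incubation at 37 C under 5% CO2, luciferase detection reagent was dispensed and light output recorded.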
SARS PLpro yeast: SARS-CoV PLP inhibition in yeast | S. cerevisiae expressing SARS-CoV PLpro, growth rescue | Potency, µM (top dose mostly 32.9 µM), without a hit: at the highest dose activity, positive = growth rescue, usual class: activators | actives 0.19% (n = 330,000) | AID 485353; calls by dose curve; further: potency means the concentration at half of the fitted maximal effect; 0% is about no effect; nearly all actives have a fitted effect of over 55% in size
Shiga inhibitor: blocks Shiga toxin action in Vero cells; Vero cells, Shiga toxin protein synthesis inhibition reporter; inhibition, % at 38.7 µM; actives 9.2% (n = 290,000); AID 2315; in the data active means inhibition mostly above about 28%, no sharp cut-off; inactive means mostly below about 43%; further: 0% is about no effect
* marks the source's active call; other numbers are inactive results; i = inactive; ? = inconclusive; . = no result shown; + = active, no number; [ ] = dose if it differs, or a comment. Most compounds without a hit are left out; they make up all but 21% or so of the library. Unless noted, the call rests on the fitted dose curve; in most records, active means well fitted inhibition curve with a large enough effect; inconclusive means small, poorly fitted or top-dose-only effect, or another doubt; inactive means no such curve, though single readings can be large or run the other way.

SMILES	CHX counter	Pf growth 96h	NS1 function inh	Pf growth 48h	SARS PLpro yeast	Shiga inhibitor
O=[N+]([O-])c1cccc(N=NN(CCO)c2cccc([N+](=O)[O-])c2)c1	-2	.	-5%	-13%	-1%	-8
CCCCN(C)CCC(=O)Nc1ccc(F)c(F)c1	-3	117%	20%	-5%	2%	-10
Cc1nnc2c(N3CCN(C(=O)c4ccco4)CC3)nc3ccccc3n12	-3	32%	-5%	-27%	0%	-2
COC(=O)c1ccc(-n2nnnc2SCC(=O)Nc2ccccc2OC)cc1	-2	.	-1%	10%	-3%	37
FC(F)(F)c1ccc(NCc2ccccn2)nc1	56*	115%	2%	.	-2%	97*
CCO[C@H]1OC(C(=O)NCc2nc3ccccc3[nH]2)=C[C@@H](c2ccc(C(F)(F)F)cc2)[C@@H]1CCCO	-1	1.5µM*	-15%	?	0%	17
CCOC(=O)C1CCN(Cc2cc(=O)oc3cc(C)ccc23)CC1	8	59%	1%	3%	0%	29
CC(=O)c1cccc(NC(=O)CCC(=O)Oc2ccc(C)cc2)c1	-2	28%	2%	28%	0%	-3
Cc1ccc(F)cc1NC(=O)CSc1ncccn1	4	-3%	.	3%	4%	-16
Cc1cc(-n2c(C)cc(C(=O)CSc3ncnc4ccccc34)c2C)no1	1	?	-9%	12%	2%	16
COc1cccc2cc(-c3nnc(-c4ccccc4)o3)c(=O)oc12	39*	8.3µM*	1%	23%	0%	87*
CCOC(=O)c1sc(=NC(=O)c2cccs2)n(C)c1C	48*	i	.	i	0%	96*
O=C(NCc1nc2ccccc2[nH]1)C1=C[C@@H](c2ccccc2)C[C@@H](OCCCCO)O1	-1	-22%	1%	0.0033µM*	-2%	-5
CCOC(=O)Cn1cnc2sc(C(=O)OC)c(C)c2c1=O	11	60%	2%	14%	0%	25*
Cc1cccc(OCC(=O)Nc2ccc3c(C)cc(=O)oc3c2)c1	5	38%	9%	35%	-2%	-3
CCOC(=O)c1cnn(-c2ccccc2)c1N	31*	26%	-9%	.	2%	34
COc1ccc(NCC(=O)N/N=C(\C)c2cc3ccccc3o2)cc1	16*	21%	.	39%	-4%	20
COc1ccccc1CNC(=O)C(NC(=O)Nc1ccccc1)C(C)C (stereo not drawn)	-3	21%	-1%	12%	1%	-7
Clc1cc(Br)ccc1OCCOCCN1CCOCC1	4	154%	-17%	31%	1%	6
CC(C)(C)C(=O)NC(=S)Nc1ccc(F)cc1	31*	?	7%	42%	?	87*
CCCCCOc1ccc(Cn2ccnc2)cc1[N+](=O)[O-]	13	?	-25%	?	-17%	64*
Cc1ccccc1CCN(C(=O)c1csnn1)C(C(=O)NC1CCCC1)c1ccco1 (stereo not drawn)	-2	3%	-1%	?	0%	42
CCOc1cc2nc(-c3ccc(OC)c(OC)c3)nc(NCCCN3CCOCC3)c2cc1OC	-5	0.074µM*	0%	.	3%	-13
CC(C)OC(=O)CSc1nnc(-c2cnccn2)n1Cc1ccco1	10	.	-9%	-9%	.	40
Cc1cc(C(=O)NC2CC(C)(C)Cc3c2cnn3-c2ccc(F)cc2)no1 (stereo not drawn)	18	36%	-14%	?	3%	37*
SMILES	CHX counter	Pf growth 96h	NS1 function inh	Pf growth 48h	SARS PLpro yeast	Shiga inhibitor
O=C(CSc1ccc2ccccc2n1)N/N=C/c1ccc(O)cc1	11*	?	14%	33%	2%	11
CCOC(=O)C1CCCN(C(=S)NC(=O)c2cc(Br)ccc2Cl)C1 (stereo not drawn)	.	77%	.	44%	5%	.
N#Cc1ccccc1OCC(=O)NCC(c1ccc(F)cc1)N1CCOCC1 (stereo not drawn)	.	-21%	.	?	-3%	.
Cn1cnnc1SCC(=O)Nc1ccc2nc(SCc3ccccc3Cl)sc2c1	19*	?	1%	-6%	13%	+
Cc1onc(-c2ccccc2Cl)c1C(=O)Nc1nnc(-c2ccc(Br)cc2)s1	22*	-13%	?	-22%	-1%	14
Cc1cccc(CN2CCN(Cc3cccc(-n4cccn4)c3)CC2CCO)n1 (stereo not drawn)	1	4.1µM*	-2%	-3%	-2%	-16
CCCOc1ccc(Cn2cnc3ccccc32)cc1	14*	22%	-8%	?	-4%	2
Cc1ccc(-c2cc(-c3ccc(Cl)cc3)c(C#N)c(N)n2)o1	1	.	-56%	-13%	-29%	-13
O=C(Nc1ccc(Br)cc1)c1ccc2c(c1)OCO2	38*	102%	-9%	123%	1%	162*
CCOC(=O)C(=CNc1cc(C(F)(F)F)ccc1N1CCOCC1)C(=O)OCC	-2	?	6%	4.1µM*	1%	-3
NCOC(=O)Cc1ccc(Br)cc1	.	.	-6%	.	.	.
O=C(Nc1ccc(-c2nc3ccc(NC(=O)c4cccs4)cc3[nH]2)cc1)c1cccs1	-2	.	2%	2.6µM*	-7%	-24
Cc1coc2c1c(C)cc1oc(=O)c(CC(=O)N[C@@H](CC(C)C)C(=O)O)c(C)c12	-7	0%	6%	25%	0%	19
CN(C)c1ccc(/C=N/Nc2nc3ccccc3o2)cc1	5	45%	-1%	45%	-1%	34
O=c1[nH]c(C2CCCN(S(=O)(=O)Cc3ccccc3)C2)nc2c1nnn2Cc1cccc(Cl)c1 (stereo not drawn)	0	10%	2%	12µM*	2%	23
O=C(Cc1cccc2ccccc12)N/N=C/c1ccc(OC(=O)/C=C/c2ccco2)cc1	-2	?	13%	12µM*	-2%	14
